From PubChem BioAssay
The source made the active and inactive calls. Unless noted, the rule behind the calls is not given here.

Experiments:
[1] = tested on: Wnt5a (protein binding on small-molecule microarray); assay: Wnt5a binders on small-molecule microarray, primary screen, biophysical, 635/667 nm fluorescence (AID 1142); conditions: 635 nm fluorescence, higher = more signal;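 note: fluorescence read at 667 nm with signal to noise per printed feature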
[2] = cell viability in Huh7 cells, primary screen, cytotoxicity control for HCV replication inhibitor project, CellTiter-Glo luminescence, basal, 48 h (AID 1143); conditions: Huh7 HCV replicon, higher = more signal, called active from +8 up or from −8 down;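 note: Huh7 hepatoma cells carrying a hepatitis C replication reporter with no stimulus; test concentration not given here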
[3] = P. aeruginosa biofilm formation inhibitors, primary screen, PAO1 strain, BacTiter-Glo luminescence, LB-PBS (AID 1144); conditions: 12 h, higher = more signal
[4] = CREB reporter modulators without forskolin, primary screen, cell-based, PC12, CRE-LacZ reporter, unstimulated (AID 1145); conditions: no forskolin, luminescence, 4.5 h, higher = more signal, called active from +8 up or from −8 down
[5] = CREB reporter modulators under forskolin, primary screen, cell-based, PC12, CRE-LacZ reporter, forskolin-stimulated (AID 1146); conditions: luminescence, 4.5 h, higher = more signal, called active from +8 up or from −8 down;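 note: PC12 cells with 6xCRE LacZ reporter stimulated by forskolin 10 µM; beta-galactosidase reporter signal reflecting CREB driven transcription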
[6] = biological target: Streptavidin (Streptomyces avidinii) (UniProt P22629); assay: streptavidin binders on small-molecule microarray, primary screen, artefact control for SMM compound annotation, biophysical, 635/667 nm fluorescence (AID 1147); conditions: streptavidin binding, higher = more signal;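 note: signal reflects streptavidin binding to arrayed compounds as a control protein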
Streptavidin (Streptomyces avidinii), sequence (P22629 whole entry, looked up): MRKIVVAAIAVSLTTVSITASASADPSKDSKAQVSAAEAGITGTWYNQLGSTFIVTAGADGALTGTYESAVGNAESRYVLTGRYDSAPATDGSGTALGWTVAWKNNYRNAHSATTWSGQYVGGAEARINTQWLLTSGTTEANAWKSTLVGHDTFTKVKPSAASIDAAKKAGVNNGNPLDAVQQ

[7] = small-molecule binders of probe aInhba, primary screen, biochemical, small-molecule microarray, 635/667 nm fluorescence (AID 1148); conditions: higher = more signal;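 note: score merges 667nm spot fluorescence with signal-to-noise for antibody binding to printed compounds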
[8] = biological target: Torsin-1A (Homo sapiens) (UniProt O14656); assay: torsin A binders from cell lysate, primary screen, small-molecule microarray, wild-type, 635/667 nm (AID 1149); conditions: COS7 hTOR1A-WT lysate, 635 nm fluorescence, higher = more signal
Torsin-1A (Homo sapiens), sequence (O14656 whole entry, looked up): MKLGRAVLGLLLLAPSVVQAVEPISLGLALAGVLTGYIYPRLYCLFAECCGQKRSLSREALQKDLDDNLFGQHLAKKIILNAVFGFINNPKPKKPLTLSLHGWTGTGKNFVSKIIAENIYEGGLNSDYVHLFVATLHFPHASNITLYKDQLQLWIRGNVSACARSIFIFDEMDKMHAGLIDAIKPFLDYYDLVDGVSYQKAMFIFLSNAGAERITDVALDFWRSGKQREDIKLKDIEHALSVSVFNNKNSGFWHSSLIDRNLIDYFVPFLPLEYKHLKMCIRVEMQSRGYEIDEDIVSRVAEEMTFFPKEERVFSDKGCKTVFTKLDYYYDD

[9] = biological target: Torsin-1A (Homo sapiens) (UniProt O14656); assay: small-molecule binders of mutant TOR1A in lysate, primary screen, cell lysate, small-molecule microarray, COS7 lysate, 635/667 nm fluorescence (AID 1150); conditions: COS7 hTOR1A mutant lysate, 635 nm fluorescence, higher = more signal;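 note: score pools 667 nm emission and signal to noise measuring lysate protein binding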
[10] = tested on: Sonic hedgehog protein (Shh); assay: small-molecule binders of Shh protein, primary screen, biochemical, small-molecule microarray, 635/667 nm fluorescence (AID 1151); conditions: small-molecule microarray binding, 635 nm fluorescence; higher = more signal;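 note: Shh protein binding to compounds spotted on small-molecule microarray slides; score combines spot fluorescence intensity with signal-to-noise across triplicate slides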

Row | SMILES | composite z-score [1] | z-score [2] | z-score [3] | z-score [4] | z-score [5] | composite z-score [6] | composite z-score [7] | composite z-score [8] | composite z-score [9] | composite z-score [10]
1 | C#CCCCON=C1C[C@@H](O)[C@@H](O)[C@@H]2[C@@H]3C(=O)N([C@@H](C)c4ccccc4)C(=O)[C@@H]3CC[C@H]12 | -0.216 | -3.38 (inactive) | -0.0158 (inactive) | 2.61 (inactive) | -0.428 (inactive) | 0.029 | -0.128 | 0.258 | 0.126 | 0.552
2 | CCOC(=O)[C@H](CC(C)C)NC(=O)CCC1CC(OC(=O)NCc2cccc3ccccc23)CC2(CCCC(COC(=O)NCCN3CCOCC3)O2)O1 (stereo not given in full) | 0.201 | -0.293 (inactive) | -0.677 (inactive) | -0.164 (inactive) | 1.14 (inactive) | 0.308 | -0.0494 | 0.0423 | 0.765 | 0.717
3 | O=C(NN=C1C[C@@H](O)[C@@H](O)[C@@H]2[C@@H]3C(=O)N(c4ccc(F)cc4F)C(=O)[C@@H]3CC[C@@H]12)OCc1ccccc1 | -0.132 | 0.375 (inactive) | 1.21 (inactive) | 0.16 (inactive) | 0.829 (inactive) | 0.98 | -0.128 | 0.871 | 0.464 | -0.33
4 | C[C@@H]1C=CCC(=O)OC[C@H](C)C(=O)N2CCC[C@H]2C(=O)OC1 | 0.15 | 0.111 (inactive) | -0.736 (inactive) | -0.264 (inactive) | -0.0697 (inactive) | 0.245 | -0.21 | 3.08 | 2.85 | 2.33
5 | CCCCc1nc2c(c3c1C[C@H](C)OC3)CN(CCC(C)C)CC2 | 0.122 | -0.262 (inactive) | -0.578 (inactive) | 7.7 (inactive) | -1.14 (inactive) | 0.0392 | -0.0074 | 0.888 | 0.622 | 0.992
6 | CC=CC1=C(CO)[C@H](O)[C@H]2O[C@H]2[C@H]1O | 0.261 | 0.678 (inactive) | 1.58 (inactive) | 0.292 (inactive) | 0.798 (inactive) | 0.082 | -0.0719 | 0.769 | -0.0205 | 1.14
7 | C[N+](C)(C)CCCCCCNC(=O)[C@@H]1C[C@@H]2C(=O)N3CCC[C@H]3C(=O)N2[C@@H]1c1cccc(OCCO)c1 | -0.0544 | -0.345 (inactive) | -1.34 (inactive) | -1.34 (inactive) | 0.27 (inactive) | -1.05 | -0.0754 | -0.383 | 0.624 | 2.25
8 | C[C@H](c1ccccc1)N1C(=O)[C@H]2[C@H]3[C@H](O)[C@H](O)CC(=O)[C@@H]3CC[C@H]2C1=O | 0.507 | -1.37 (inactive) | 0.00143 (inactive) | -0.885 (inactive) | -0.997 (inactive) | 0.239 | -0.0059 | 0.458 | 0.208 | 0.694
9 | CC(C)C[C@@H]1NC(=O)[C@H]2C[C@@H](C(=O)O)[C@@H](c3ccc(O)cc3)N2C1=O | 0.0112 | -0.354 (inactive) | -0.1 (inactive) | 0.281 (inactive) | -0.627 (inactive) | 0.0925 | -0.0521 | 0.884 | 0.285 | 1.67
10 | O=C1[C@H]2[C@H]3[C@H](O)[C@H](O)CC(=NOCc4ccccc4)[C@H]3CC[C@H]2C(=O)N1C[C@@H]1CCCO1 | 0.171 | -0.34 (inactive) | 0.282 (inactive) | -0.298 (inactive) | -0.471 (inactive) | 0.295 | -0.0963 | 0.95 | 0.119 | 0.135
11 | C#CCCCON=C1C[C@@H](O)[C@@H](O)[C@@H]2[C@@H]3C(=O)N(Cc4ccccc4)C(=O)[C@@H]3CC[C@H]12 | 0.203 | -3.22 (inactive) | -1.13 (inactive) | 0.793 (inactive) | -0.645 (inactive) | 0.0194 | -0.209 | 0.289 | -0.0292 | 0.985
12 | CCc1cc2c(nc1CC)CCN(CCC(C)=NOC(C)CN1CCCc3nc(C)c(C)cc31)C2 (stereo not given) | 0.56 | -0.0844 (inactive) | -0.129 (inactive) | 1.14 (inactive) | 0.534 (inactive) | 0.854 | 0.341 | 1.31 | 0.748 | 1.35
13 | C#C[C@@H]1Oc2ccccc2S(=O)(=O)N2CCC[C@H]12 | 0.0869 | 0.299 (inactive) | 0.405 (inactive) | 1.58 (inactive) | 0.14 (inactive) | 0.261 | -0.154 | -0.0705 | 0.0535 | 0.101
14 | C=C(/C(=C/C[C@@H](OC(=O)c1ccncc1)c1ccc(OCCO)cc1)c1cnc2ccccc2c1)C(C)C | 0.73 | -8.41 (active) | -0.56 (inactive) | 6.47 (inactive) | -0.209 (inactive) | 0.283 | 0.0108 | 1.55 | 0.815 | 2.11
15 | CCOC(=O)C1=CC[C@H]2C(=O)N(CC)C(=O)[C@@H]12 | 0.281 | -0.0046 (inactive) | -0.929 (inactive) | -0.228 (inactive) | 0.687 (inactive) | 0.0789 | -0.0719 | 0.483 | -0.552 | 0.13
16 | O=C1c2ccccc2[C@@]2(Cc3ccccc3N(C3CC3)C2=O)[C@H](c2ccc(CO)cc2)N1Cc1ccccc1C(F)(F)F | -0.145 | -4.35 (inactive) | -0.459 (inactive) | -0.258 (inactive) | -0.0879 (inactive) | -1.07 | 0.21 | -1.02 | -0.77 | -0.537
17 | [N-]=[N+]=NCc1ccccc1C[C@]1(C(=O)NCc2ccccc2)N=C(c2ccc(OCCCO)cc2)O[C@H]1c1ccccc1N=[N+]=[N-] | 0.729 | -4.38 (inactive) | -0.144 (inactive) | 0.493 (inactive) | -0.951 (inactive) | 0.83 | -0.287 | -0.0818 | 0.334 | -0.46
18 | COC(=O)C1(C)C=C2C(=C(c3ccccc3)C(=O)C2C)CN1 (stereo not given) | 0.0106 | -0.266 (inactive) | -0.426 (inactive) | 0.593 (inactive) | -0.0287 (inactive) | -0.153 | 0.12 | -0.366 | -0.367 | -0.593
19 | COC(=O)[C@H]1COC(c2ccc(OCCCO)cc2)=N1 | -0.0323 | -0.597 (inactive) | -0.767 (inactive) | 0.0686 (inactive) | 0.697 (inactive) | -0.998 | -0.204 | 0.337 | 1.4 | -0.196
20 | O=C1C[C@@H](O)[C@@H](O)[C@@H]2[C@@H]3C(=O)N(Cc4ccc5c(c4)OCO5)C(=O)[C@@H]3CC[C@@H]12 | 0.0765 | 0.136 (inactive) | 0.00816 (inactive) | -0.116 (inactive) | 0.0785 (inactive) | -0.282 | -0.149 | 0.622 | 0.407 | 0.698
21 | CC(CCN1CCc2nc(-c3ccccc3)c(-c3ccccc3)cc2C1)=NO[C@H](C)c1cn([C@@H]2COC[C@H]2O)nn1 | 0.0025 | -0.615 (inactive) | -0.733 (inactive) | 0.983 (inactive) | -0.258 (inactive) | -0.384 | 0.0183 | 1.01 | 1.11 | 0.572
22 | O=C1C2=CC[C@H]3C(=O)N(Cc4ccc5c(c4)OCO5)C(=O)[C@H]3[C@H]2[C@H](O)[C@@H]2O[C@H]12 | -0.0194 | 0.279 (inactive) | -0.0992 (inactive) | -0.385 (inactive) | -0.454 (inactive) | 0.57 | -0.0933 | 0.475 | 0.677 | 0.495
23 | COc1ccc(COC(=O)NN=C2C[C@@H](O)[C@@H](O)[C@@H]3[C@@H]4C(=O)N(Cc5ccc6c(c5)OCO6)C(=O)[C@@H]4CC[C@@H]23)cc1 | 0.0183 | -0.797 (inactive) | 0.786 (inactive) | 1.61 (inactive) | -0.41 (inactive) | 1.09 | 0.0028 | -1.15 | -0.686 | -1.07
24 | CCOC(=O)[C@H](CC(C)C)NC(=O)CCC1CC(OC(=O)NCc2cccc3ccccc23)CC2(CCCC(COC(=O)NCCc3ccccc3OC)O2)O1 (stereo not given in full) | -0.0588 | -1.86 (inactive) | 0.6 (inactive) | -0.44 (inactive) | 0.0744 (inactive) | 0.556 | -0.217 | 0.203 | 0.408 | 1.07
25 | O=C(CS)NCCCCCNC(=O)[C@@H]1C[C@@H]2C(=O)N[C@@H](Cc3ccccc3)C(=O)N2[C@@H]1c1ccc(O)cc1 | 0.835 | -0.0984 (inactive) | -0.616 (inactive) | 0.692 (inactive) | -0.981 (inactive) | -0.859 | -0.128 | 0.489 | 0.845 | 0.981
26 | [N-]=[N+]=Nc1ccccc1C[C@@]1(C(N)=O)N=C(c2ccc(OCCCO)cc2)O[C@@H]1c1ccccc1 | 0.0445 | -4.04 (inactive) | -0.616 (inactive) | 0.377 (inactive) | -1.39 (inactive) | 1.08 | 0.0561 | 0.296 | 0.355 | -0.714
27 | O=C1O[C@@H](c2ccccc2)[C@@H](c2ccccc2)N2[C@@H](c3ccc(OCCO)cc3)[C@]3(C(=O)Nc4ccccc43)[C@@H](C(=O)N3CCN(c4ncccn4)CC3)[C@H]12 | 0.22 | -0.704 (inactive) | 0.349 (inactive) | 0.865 (inactive) | 3.05 (inactive) | 0.557 | 0.175 | 0.403 | 0.94 | 1.14
28 | Cc1ccc(S[C@]2(C(=O)O)CC(=O)N(Cc3ccccc3)[C@@H]2c2ccc(CO)cc2I)cc1 | -0.405 | -1.32 (inactive) | 0.116 (inactive) | 1.97 (inactive) | 1.63 (inactive) | 0.556 | -0.0963 | -0.995 | -0.604 | -0.41
29 | COc1ccc(-c2nc3c(c4c2C[C@H](C)OC4)CN(CCC(C)C)CC3)cc1 | -0.0798 | -0.333 (inactive) | -1.22 (inactive) | 7.06 (inactive) | -1.11 (inactive) | 0.141 | -0.0791 | -0.253 | 0.0824 | 1.32
